# Measurements: paper PMC12820563, “FoxP3 forms a head-to-head dimer in vivo and stabilizes its multimerization on adjacent microsatellites”
# Whole data set: some 16,000 sequences, median “rpm ratio (pull-down/input)” near 0.94, cut for the highest 2% near 1.7. This is one part of a sample in which the highest values are shown more often than they occur.
# Target: T1, MBP-FoxP1dN (Mus musculus, UniProt P58462 326-579)
# T1 sequence: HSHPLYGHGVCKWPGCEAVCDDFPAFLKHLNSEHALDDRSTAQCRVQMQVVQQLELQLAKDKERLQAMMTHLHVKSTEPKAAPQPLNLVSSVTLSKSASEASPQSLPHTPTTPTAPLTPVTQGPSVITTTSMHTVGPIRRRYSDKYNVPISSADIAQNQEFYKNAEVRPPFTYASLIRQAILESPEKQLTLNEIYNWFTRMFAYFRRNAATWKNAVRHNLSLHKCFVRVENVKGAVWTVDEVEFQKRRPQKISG
# Assay: PD-seq (MBP pull-down with sequencing); 20 mM Tris-HCl pH 7.5, 100 mM NaCl, 1.5 mM MgCl2, 0.4 uM protein, 0.1 uM dsDNA library, 30 min, room temperature, amylose pull-down; high values mean tight binding
# Conditions: protein: recombinant; tags: His6-MBP; chain copies: 2; dsDNA, one strand shown
# In short: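 The N-terminus-lacking fragment of mouse FoxP3 or FoxP1 carried a His6-MBP tag and was expressed in E. coli. At 0.4 µM it was incubated with 0.1 µM Klenow-filled degenerate double-stranded DNA library for 30 min at room temperature in Tris pH 7.5 buffer with NaCl and MgCl2, and complexes were caught on amylose resin, washed three times, released with proteinase K, PCR-barcoded and Illumina-sequenced. Binding is reads-per-million enrichment of pull-down over input with replicates pooled.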
row,Sequence,binding signal
1,GATGATTGTTCTCCCAGCTGATGAATTCGTGTGTTCGAGTAAACAAATTTTCCTAATCTTTCTGTTCAAGCGCCATCTAC,1.22 RPM ratio (pull-down/input)
2,GATGATTGTTCTCCCAGCTGATGAATTGAATGGCTCGAGTAAACAAATTTTCCTAATCTTTCTGTTCAAGCGCCATCTAC,0.823 RPM ratio (pull-down/input)
3,GATGATTGTTCTCCCAGCTGATGAATTTACCTACTCGAGTAAACAAATTTTCCTAATCTTTCTGTTCAAGCGCCATCTAC,1.24 RPM ratio (pull-down/input)
4,GATGATTGTTCTCCCAGCTGATGAATTAAATCAATCGAGTAAACAAATTTTCCTAATCTTTCTGTTCAAGCGCCATCTAC,1.01 RPM ratio (pull-down/input)
5,GATGATTGTTCTCCCAGCTGATGAATTGTTGCTTTCGAGTAAACAAATTTTCCTAATCTTTCTGTTCAAGCGCCATCTAC,2.12 RPM ratio (pull-down/input)
6,GATGATTGTTCTCCCAGCTGATGAATTGTATTAGTCGAGTAAACAAATTTTCCTAATCTTTCTGTTCAAGCGCCATCTAC,1.3 RPM ratio (pull-down/input)
7,GATGATTGTTCTCCCAGCTGATGAATTTCTAGCATCGAGTAAACAAATTTTCCTAATCTTTCTGTTCAAGCGCCATCTAC,1.06 RPM ratio (pull-down/input)
8,GATGATTGTTCTCCCAGCTGATGAATTCCTGTATTCGAGTAAACAAATTTTCCTAATCTTTCTGTTCAAGCGCCATCTAC,1.3 RPM ratio (pull-down/input)
9,GATGATTGTTCTCCCAGCTGATGAATTGTTGGTATCGAGTAAACAAATTTTCCTAATCTTTCTGTTCAAGCGCCATCTAC,1.92 RPM ratio (pull-down/input)
10,GATGATTGTTCTCCCAGCTGATGAATTTCTGCATTCGAGTAAACAAATTTTCCTAATCTTTCTGTTCAAGCGCCATCTAC,1.35 RPM ratio (pull-down/input)
11,GATGATTGTTCTCCCAGCTGATGAATTCTTTTTGTCGAGTAAACAAATTTTCCTAATCTTTCTGTTCAAGCGCCATCTAC,0.964 RPM ratio (pull-down/input)
12,GATGATTGTTCTCCCAGCTGATGAATTAAATATGTCGAGTAAACAAATTTTCCTAATCTTTCTGTTCAAGCGCCATCTAC,1.07 RPM ratio (pull-down/input)
13,GATGATTGTTCTCCCAGCTGATGAATTTTTTTATTCGAGTAAACAAATTTTCCTAATCTTTCTGTTCAAGCGCCATCTAC,0.953 RPM ratio (pull-down/input)
14,GATGATTGTTCTCCCAGCTGATGAATTTTTTGTATCGAGTAAACAAATTTTCCTAATCTTTCTGTTCAAGCGCCATCTAC,1.26 RPM ratio (pull-down/input)
15,GATGATTGTTCTCCCAGCTGATGAATTATTTTAGTCGAGTAAACAAATTTTCCTAATCTTTCTGTTCAAGCGCCATCTAC,1.21 RPM ratio (pull-down/input)
16,GATGATTGTTCTCCCAGCTGATGAATTTCCTGCGTCGAGTAAACAAATTTTCCTAATCTTTCTGTTCAAGCGCCATCTAC,0.938 RPM ratio (pull-down/input)

row,Sequence,binding signal
1,GATGATTGTTCTCCCAGCTGATGAATTTTGTGTTTCGAGTAAACAAATTTTCCTAATCTTTCTGTTCAAGCGCCATCTAC,1.58 RPM ratio (pull-down/input)
2,GATGATTGTTCTCCCAGCTGATGAATTTGCTTTTTCGAGTAAACAAATTTTCCTAATCTTTCTGTTCAAGCGCCATCTAC,1.21 RPM ratio (pull-down/input)
3,GATGATTGTTCTCCCAGCTGATGAATTAAACTAATCGAGTAAACAAATTTTCCTAATCTTTCTGTTCAAGCGCCATCTAC,1.09 RPM ratio (pull-down/input)
4,GATGATTGTTCTCCCAGCTGATGAATTATTGACATCGAGTAAACAAATTTTCCTAATCTTTCTGTTCAAGCGCCATCTAC,2 RPM ratio (pull-down/input)
5,GATGATTGTTCTCCCAGCTGATGAATTACATTTATCGAGTAAACAAATTTTCCTAATCTTTCTGTTCAAGCGCCATCTAC,1.52 RPM ratio (pull-down/input)
6,GATGATTGTTCTCCCAGCTGATGAATTAGAAAGTTCGAGTAAACAAATTTTCCTAATCTTTCTGTTCAAGCGCCATCTAC,0.938 RPM ratio (pull-down/input)
7,GATGATTGTTCTCCCAGCTGATGAATTGCTTTTATCGAGTAAACAAATTTTCCTAATCTTTCTGTTCAAGCGCCATCTAC,1.26 RPM ratio (pull-down/input)
8,GATGATTGTTCTCCCAGCTGATGAATTCGTCTTGTCGAGTAAACAAATTTTCCTAATCTTTCTGTTCAAGCGCCATCTAC,0.827 RPM ratio (pull-down/input)
9,GATGATTGTTCTCCCAGCTGATGAATTCTAAATATCGAGTAAACAAATTTTCCTAATCTTTCTGTTCAAGCGCCATCTAC,1.76 RPM ratio (pull-down/input)
10,GATGATTGTTCTCCCAGCTGATGAATTAGTTATATCGAGTAAACAAATTTTCCTAATCTTTCTGTTCAAGCGCCATCTAC,1.07 RPM ratio (pull-down/input)
11,GATGATTGTTCTCCCAGCTGATGAATTTATTGATTCGAGTAAACAAATTTTCCTAATCTTTCTGTTCAAGCGCCATCTAC,1.86 RPM ratio (pull-down/input)
12,GATGATTGTTCTCCCAGCTGATGAATTTCTAATCTCGAGTAAACAAATTTTCCTAATCTTTCTGTTCAAGCGCCATCTAC,0.82 RPM ratio (pull-down/input)
13,GATGATTGTTCTCCCAGCTGATGAATTTGTCCTTTCGAGTAAACAAATTTTCCTAATCTTTCTGTTCAAGCGCCATCTAC,1.08 RPM ratio (pull-down/input)
14,GATGATTGTTCTCCCAGCTGATGAATTACGGCCTTCGAGTAAACAAATTTTCCTAATCTTTCTGTTCAAGCGCCATCTAC,0.977 RPM ratio (pull-down/input)
15,GATGATTGTTCTCCCAGCTGATGAATTTGTTTCATCGAGTAAACAAATTTTCCTAATCTTTCTGTTCAAGCGCCATCTAC,1.33 RPM ratio (pull-down/input)
16,GATGATTGTTCTCCCAGCTGATGAATTATACAGCTCGAGTAAACAAATTTTCCTAATCTTTCTGTTCAAGCGCCATCTAC,1.03 RPM ratio (pull-down/input)
